# Records with an inconclusive call do not appear. A number with no mark means an inactive call. Calls of active or inactive are those of the source. Calls follow the shape of the dose curve; as a rule, active = well fitted inhibition curve with a large enough effect; inconclusive = small, poorly fitted or top-dose-only effect; inactive = flat fitted curve, though single readings scatter.
# Test system: CRL-7250
# Experiment: Cytotoxic Profiling of Annotated Libraries Using Quantitative High-Throughput Screening (AID 1296008); also: nearly all actives have a fitted effect of over 60% in size
# Conditions: Five cell lines viability, CellTiter-Glo ATP luminescence, 48-72 h; max response: active compounds read low
# Method in brief: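 Compounds were pin-transferred onto cells and incubated 48 or 72 hr at 37 degree Celsius, 95% humidity. CellTiter-Glo was added, plates sat 10 min at room temperature, then ATP-coupled luminescence was imaged as the viability read-out.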
# % is scaled to controls: 0 for no effect and ±100 for the full control effect; potency is read from the fitted curve at half-maximal effect.
Compound,max response [%],Potency
C[C@@H]1O[C@@H](O[C@H]2[C@H](O)[C@@H](O)[C@H](OC3CCC4(C)C5CCC(C)(C(CO)OC6OC(CO)C(O)C(O)C6O)CC5=CCC4C3(C)C)O[C@@H]2CO)[C@H](O)[C@H](O)[C@H]1O (some centres undefined),2.65,–
O=C(O[C@H]1[C@@H]2C=CO[C@@H](O[C@@H]3O[C@H](CO)[C@@H](O)[C@H](O)[C@H]3O)[C@@H]2[C@@]2(CO)O[C@@H]12)c1ccccc1,-3.06,–
COc1cc(C(=O)OC[C@H]2O[C@@H](Oc3ccccc3/C=C/C(=O)O)[C@H](O)[C@@H](O)[C@@H]2O)cc(OC)c1OC,-2.66,–
CCOc1cc(N2CCC(O)CC2)ccc1Nc1ncc2c(n1)N(C1CCCC1)CCC(=O)N2C,–,6.51 µM (active)

# Source: PubChem BioAssay (NCATS)
